Test results: PubChem BioAssay AID1117289 (Broad Institute, 2014)
Results with a measured potency or affinity are listed apart. Inconclusive results are not listed. Active and inactive are the calls of the source.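 The calls were made as follows: active = inhibitor whose fitted half-maximal dose is at most twice the top tested dose in every run; inconclusive = runs disagree, poor fit, or flat fit inhibiting 30 to 70%; inactive = every run inactive, flat, rising or too weak.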

Biological target: Endoplasmic reticulum aminopeptidase 2 (Homo sapiens) (UniProt Q6P179)
Test: ERAP2 aminopeptidase inhibitors, dose response, selectivity assay for selective ERAP1 modulator project, biochemical, plate reader, dry powder, set 2 (AID 1117289)
Details: purified ERAP2, Arg-AMC hydrolysis fluorescence, 1 h; series mostly up to 50 µM

Chain of Endoplasmic reticulum aminopeptidase 2 (Homo sapiens) (Q6P179 whole entry, looked up): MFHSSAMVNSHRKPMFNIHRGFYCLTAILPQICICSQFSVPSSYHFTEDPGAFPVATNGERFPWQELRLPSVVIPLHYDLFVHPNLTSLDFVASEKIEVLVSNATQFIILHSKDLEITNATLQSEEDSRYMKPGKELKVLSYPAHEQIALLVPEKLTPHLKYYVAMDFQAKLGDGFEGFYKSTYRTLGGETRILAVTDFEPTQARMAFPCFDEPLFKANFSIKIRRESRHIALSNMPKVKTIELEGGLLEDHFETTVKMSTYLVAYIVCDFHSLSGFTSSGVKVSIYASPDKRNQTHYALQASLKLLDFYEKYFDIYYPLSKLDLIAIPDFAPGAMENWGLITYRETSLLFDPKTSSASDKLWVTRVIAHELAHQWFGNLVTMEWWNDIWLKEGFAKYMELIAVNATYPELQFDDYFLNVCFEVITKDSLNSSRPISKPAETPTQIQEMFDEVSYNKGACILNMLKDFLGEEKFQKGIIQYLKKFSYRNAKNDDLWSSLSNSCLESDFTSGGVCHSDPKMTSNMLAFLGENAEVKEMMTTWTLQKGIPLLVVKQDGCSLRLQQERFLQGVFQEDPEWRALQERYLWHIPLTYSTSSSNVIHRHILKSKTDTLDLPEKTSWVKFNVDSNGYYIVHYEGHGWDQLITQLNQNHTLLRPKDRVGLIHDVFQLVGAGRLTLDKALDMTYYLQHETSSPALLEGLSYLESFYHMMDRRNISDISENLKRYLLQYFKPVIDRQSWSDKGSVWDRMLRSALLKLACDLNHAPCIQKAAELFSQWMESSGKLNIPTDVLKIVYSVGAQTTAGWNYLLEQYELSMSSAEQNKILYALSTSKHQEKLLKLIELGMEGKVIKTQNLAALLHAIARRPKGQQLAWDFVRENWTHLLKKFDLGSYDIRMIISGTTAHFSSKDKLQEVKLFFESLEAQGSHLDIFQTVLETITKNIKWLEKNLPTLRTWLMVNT

| Structure (SMILES) | outcome | activity change, negative = inhibition |
| --- | --- | --- |
| COc1ccc(C(=O)O)cc1S(=O)(=O)Nc1cc(C)ccc1N1CCCCC1 | inactive |  |
| COc1ccc(C(=O)O)cc1S(=O)(=O)Nc1cc(C(F)(F)F)ccc1N1CCN(C(C)=O)CC1 | inactive |  |
| COc1ccc(C2=NN(c3ccc(C(=O)O)cc3)C(c3ccc(OC)c(OC)c3)C2)cc1 (centres undefined) |  | 289% [at 6 µM] (inactive) |
| COc1ccc(C(=O)O)cc1S(=O)(=O)N(C)c1cc(C(F)(F)F)ccc1N1CCCCC1 | inactive |  |
